Some test systems named below: NCI-H23 lung; NCI-H226 lung; NCI-H322M lung; HOP-62 NSCLC; NCI-H460 lung; HOP-92 NSCLC; NCI-H522 lung; A549/ATCC NSCLC; 786-0 renal; COLO 205 colon; DU-145 prostate; K-562 leukemia; MALME-3M melanoma; MDA-MB-231 breast; RXF 393 renal; SF-268 CNS; SF-295 CNS; SF-539 CNS; UACC-257 melanoma; M14 melanoma.
What all share (experiment): NCI-60 one-dose screen, 48 h (100 = growth as untreated, 0 = no growth, -100 = all killed)
What all share (settings): 10 µM unless noted

Compounds without any hit were thinned out: in the full panel of roughly 83,000, 20% have a hit.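 Single-dose data. Exposure time 48 hours. Values below 10 considered active.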 Values without a mark were called inactive. The source made the active and inactive calls.

Turning to `Cc1cccc(NC(=O)c2sc3nc4c(cc3c2N)CN(Cc2ccccc2)CC4)c1C`, the growth in the test with NCI-H23 lung is 51.3%; with NCI-H226 lung, 60%; in the test with NCI-H322M lung it was 40.4%; in the test on HOP-62 NSCLC it was 32.3%; in the test on NCI-H460 lung it was 12.5%; in the test with HOP-92 NSCLC, 35.2%. The growth is 11.3% with NCI-H522 lung; 31.1% with A549/ATCC NSCLC; 31.9% in the test on 786-0 renal; -0.373% (active) in the test with COLO 205 colon; 0.783% (active) in the test on DU-145 prostate; 13.1% with K-562 leukemia. Besides, the growth with MALME-3M melanoma is 53.5%; with MDA-MB-231 breast, 45.2%; in the test on RXF 393 renal, 16.9%; in the test with SF-268 CNS, 41.4%; in the test on SF-295 CNS, 27.6%; in the test with SF-539 CNS it was 19.8%. Besides, the figures for the growth with UACC-257 melanoma and with M14 melanoma were 87.9% and 4.27% (active), respectively.

As to `C1=CC2=CC=C3C=CC=C4C(c5nc6c7ccccc7c7ccccc7c6[nH]5)=CC(=C1)C2C34` (stereo not given), the growth in the test with NCI-H23 lung is 98.1%; in the test on NCI-H226 lung, 23.8%; in the test on NCI-H322M lung it was 90.9%; in the test with HOP-62 NSCLC it was 68.7%; in the test on NCI-H460 lung, 98.9%; with HOP-92 NSCLC, 72.9%. Besides, the growth with NCI-H522 lung was 82.5%; with A549/ATCC NSCLC, 89.7%; in the test with 786-0 renal, 98.2%; in the test with COLO 205 colon, 120%; with DU-145 prostate, 105%; with K-562 leukemia, 90.4%. For the same compound, the growth is 117% in the test with MALME-3M melanoma; 76.8% with MDA-MB-231 breast; 99.8% with RXF 393 renal; 85.4% in the test on SF-268 CNS; 113% in the test on SF-295 CNS; 101% in the test with SF-539 CNS. In addition, the growth in the test on UACC-257 melanoma is 105%; with M14 melanoma it was 99.3%.

Turning to `COc1cc(F)c(-c2nc3c(C)cccc3n2Cc2c(F)cccc2F)c(F)c1`, the growth was 79.8% in the test on NCI-H23 lung; 88.7% in the test with NCI-H226 lung; 87.5% in the test with NCI-H322M lung; 83.3% in the test on HOP-62 NSCLC; 77.8% with NCI-H460 lung; 81.3% in the test on HOP-92 NSCLC. The growth is 73.4% in the test on NCI-H522 lung; 69.1% in the test with A549/ATCC NSCLC; 85.7% in the test on 786-0 renal; 98% with COLO 205 colon; 108% in the test on DU-145 prostate; 76.2% in the test on K-562 leukemia. Besides, the growth in the test with MALME-3M melanoma was 79.5%; in the test with MDA-MB-231 breast it was 89.2%; in the test with RXF 393 renal, 97.8%; in the test with SF-268 CNS, 84.3%; in the test with SF-295 CNS, 79.9%; with SF-539 CNS it was 101%. In addition, the growth in the test on UACC-257 melanoma is 76.2%; in the test with M14 melanoma, 86.3%.

`O=C1CCC23OC(c4ccccc4N12)C(O)C(O)C3O` (stereo not given): the growth with NCI-H23 lung was 102%; with NCI-H226 lung it was 107%; in the test with NCI-H322M lung it was 98.6%; in the test with HOP-62 NSCLC, 104%; in the test with NCI-H460 lung, 112%; with HOP-92 NSCLC, 113%. The growth in the test with NCI-H522 lung is 81%; with A549/ATCC NSCLC, 94.5%; in the test on 786-0 renal, 98.8%; in the test with COLO 205 colon it was 124%; in the test on DU-145 prostate, 107%; with K-562 leukemia, 90.4%. Besides, the growth in the test with MALME-3M melanoma is 91.6%; with MDA-MB-231 breast, 103%; in the test on RXF 393 renal, 113%; in the test with SF-268 CNS, 96.6%; in the test with SF-295 CNS it was 110%; with SF-539 CNS, 101%. Also, the growth is 102% with UACC-257 melanoma and 100% with M14 melanoma.

Regarding `O=C1CC(c2ccc(O)c(O)c2)Oc2cc(O)c([C@@H]3O[C@H](CO)[C@@H](O)[C@H](O)[C@H]3O)c(O)c21` (stereo not given in full), the growth in the test with NCI-H23 lung was 106%; in the test with NCI-H226 lung, 98.9%; in the test on NCI-H322M lung, 113%; with HOP-62 NSCLC, 105%; with NCI-H460 lung, 99.1%; in the test on HOP-92 NSCLC, 113%. The growth was 100% in the test on NCI-H522 lung; 94.8% in the test on A549/ATCC NSCLC; 99.5% in the test with 786-0 renal; 108% in the test on COLO 205 colon; 105% in the test on DU-145 prostate; 96.8% with K-562 leukemia. Also, the growth is 110% in the test with MALME-3M melanoma; 101% in the test on MDA-MB-231 breast; 103% with RXF 393 renal; 102% with SF-268 CNS; 103% in the test with SF-295 CNS; 100% with SF-539 CNS. Besides, the values for the growth with UACC-257 melanoma and in the test with M14 melanoma were 106% and 102%, respectively.

Regarding `CN(CCC#N)C(=O)Nc1ccccc1`, the growth in the test on NCI-H23 lung is 101%; with NCI-H226 lung, 106%; in the test on NCI-H322M lung it was 107%; with HOP-62 NSCLC it was 98.8%; in the test on NCI-H460 lung it was 112%; in the test with HOP-92 NSCLC, 114%. In addition, the growth in the test on NCI-H522 lung is 79.8%; with A549/ATCC NSCLC, 101%; with 786-0 renal, 101%; with COLO 205 colon it was 112%; in the test on DU-145 prostate, 115%; in the test with K-562 leukemia it was 96.2%. Besides, the growth with MALME-3M melanoma is 100%; with MDA-MB-231 breast, 116%; in the test on RXF 393 renal, 114%; in the test with SF-268 CNS, 106%; in the test with SF-295 CNS, 109%; with SF-539 CNS, 105%. Further, the values for the growth in the test on UACC-257 melanoma and in the test with M14 melanoma were 94.1% and 109%, respectively.

In the case of `S=C(Nc1ccccc1)c1ccccn1`, the growth was 87.5% with NCI-H23 lung; 94.7% in the test on NCI-H226 lung; 101% with NCI-H322M lung; 75.2% with HOP-62 NSCLC; 100% in the test on NCI-H460 lung; 84.6% in the test on HOP-92 NSCLC. The growth in the test with NCI-H522 lung is 74.4%; in the test with A549/ATCC NSCLC, 91.7%; in the test on 786-0 renal, 96.5%; in the test on COLO 205 colon it was 67.9%; with DU-145 prostate, 120%; with K-562 leukemia, 99.7%. Also, the growth in the test with MALME-3M melanoma was 114%; in the test on MDA-MB-231 breast, 102%; in the test with RXF 393 renal, 128%; in the test on SF-268 CNS, 105%; in the test with SF-295 CNS it was 114%; with SF-539 CNS, 91.1%. Moreover, the growth in the test with UACC-257 melanoma is 31.3%; with M14 melanoma, 90.6%.

(Values after PubChem BioAssay (NCI).)
